Source: PubChem BioAssay (NCI)
“And” between values parts separate entries of the source, which are not always exact repeats. Equal values may be shown once. This is part of a sample that, as a whole, favours compounds with a hit. Of some 79,000 tested, about 15% had one in any assay. The source made the active and inactive calls. Cut-off read from the data, not from the text of the source: active = growth inhibition above about 70%; inactive = the rest.

How the values were obtained:
[1] = NCI Yeast Anticancer Drug Screen. Data for the rad50 strain (AID 155);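 note: 0% = growth of vehicle-only cultures of the same strain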; settings: S. cerevisiae rad50 strain growth inhibition, active compounds read high; at 50.0 µM unless noted
Outline: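 Growth of the mutant yeast was measured after compound exposure and referenced to vehicle-treated cultures.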

[2] = NCI Yeast Anticancer Drug Screen. Data for the mec2-1 strain (AID 157); settings: S. cerevisiae mec2-1 strain, active compounds read high; at 50.0 µM unless noted
Outline: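 Readout is yeast growth inhibition, normalised to vehicle-treated controls, in the mec2-1 strain exposed to compound.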

[3] = NCI Yeast Anticancer Drug Screen. Data for the sgs1 mgt1 strain (AID 161);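 note: 0% = growth of cultures given vehicle only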; settings: S. cerevisiae sgs1 mgt1 strain, active compounds read high; at 50.0 µM unless noted
Outline: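 This yeast growth screen uses a strain with defined DNA-repair lesions; compound-treated growth is compared with vehicle-treated growth.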

[4] = NCI Yeast Anticancer Drug Screen. Data for the cln2 rad14 strain (AID 165);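 note: 0% = growth equal to vehicle treated cultures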; settings: S. cerevisiae cln2 rad14 strain, active compounds read high; at 50.0 µM unless noted
Outline: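 Relative to vehicle controls, growth inhibition of compound-treated cln2 rad14 yeast was recorded.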

[5] = NCI Yeast Anticancer Drug Screen. Data for the bub3 strain (AID 167); settings: S. cerevisiae bub3 mutant strain, active compounds read high; at 50.0 µM unless noted
Outline: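 Whole-cell yeast assay. The mutant strain was incubated with compounds, and growth inhibition was determined by comparison with vehicle-treated cells.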

[6] = NCI Yeast Anticancer Drug Screen. Data for the mlh1 rad18 strain (AID 175); settings: S. cerevisiae mlh1 rad18 strain growth inhibition, active compounds read high; at 50.0 µM unless noted
Outline: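 Test agents were incubated with a yeast strain of defined genotype (DNA damage repair defect). Inhibition of growth was derived by comparison with vehicle-exposed cultures.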

Measured: growth inhibition

COC1=CC(=O)C2CC=CC(CC(=O)O)C2(C)C1=O (stereo unspecified)
inactive: [1] -0.95% | [2] -2.4% | [3] -0.35% | [4] -21.9% | [5] 7.3% | [6] 4.5%

O/C(=C/c1ncnc2ccccc12)c1cccc(Cl)c1
inactive: [1] 12.5% | [2] 4.4% | [3] 22.8% | [4] -11.4% | [5] 14.7% | [6] 15%

CN(C)CC(C(=O)/C=C/c1ccccc1)C(C)(C)C (stereo unspecified)
inactive: [1] -10.4% | [2] -21.9% | [3] -16.2% | [4] 11.6% | [5] -11% | [6] -38.3%

NC(=O)C(N)CC12CC3CC(CC(C3)C1)C2 (stereo unspecified)
inactive: [1] -6% | [2] -18.2% | [3] -10.6% | [4] 17.7% | [5] 10.7% | [6] -4.7%

CC(=O)OC(C)COc1ccccc1 (stereo unspecified)
inactive: [1] 23.1% and 5.6% | [2] 1.55% and -10.3% | [3] 2.05% and -4.55% | [4] -31.2% and -6.8% | [5] -17.1% and 8.8% | [6] 15.6% and 15%

COc1ccc(CCC(=O)c2ccc(N)cc2)cc1
inactive: [1] -22.1% | [2] -16.4% | [3] -0.65% | [4] -11.5% | [5] -3.75% | [6] -22.3%

OCCCCC1CCCc2ccccc21 (stereo unspecified)
inactive: [1] 17.3% | [2] 16.1% | [3] 3.15% | [4] -4.55% | [5] -1.85% | [6] -3.45%

Cc1cccc(C)c1NS(=O)(=O)c1ccc(Cl)cc1
inactive: [3] 68.7%
active: [1] 91.8% | [2] 84.4% | [4] 91.7% | [5] 94% | [6] 90.4%

C=C1CC2(OC1=O)c1ccccc1C=Cc1ccccc12
inactive: [1] 26.8% | [2] 13.4% | [3] 55.1% | [4] 48.8% | [5] 47.5% | [6] 50.4%

CCCOC(CCC(=O)NC(C)(C)C)CC(=O)NC(C)(C)C (stereo unspecified)
inactive: [1] 5.85% | [2] 5.45% | [3] 6.9% | [4] 4.15% | [5] 0.55% | [6] -9.9%

CCCCCCNC(=O)CCN(C(=O)O)S(=O)(=O)c1ccc(NC(=O)c2ccccc2)cc1
inactive: [1] 11.7% | [2] -3.45% | [3] 8.6% | [4] 17.7% | [5] 7.4% | [6] -1.45%

C(CCC1CO1)CC1CO1 (stereo unspecified)
inactive: [1] 3.25% | [2] -21.1% | [3] -31.6% | [4] -27.2% | [5] -5.45% | [6] -22.8%

COC(=O)C(CCSc1ccccc1)C(=O)OC
inactive: [1] 0.85% | [2] -4.45% | [3] 20.1% | [4] 12.1% | [5] 28.2% | [6] -3.1%

O=S(=O)(/C(=C\c1ccccc1)c1ccccc1)c1ccccc1
inactive: [1] -4.8% | [2] -12.4% | [3] -12.8% | [4] -17.7% | [5] -4.5% | [6] -6.65%

O=C(NCc1ccc(Cl)cc1)NC1CCCCC1
inactive: [1] 5.75% | [2] 36.9% | [3] 35.5% | [4] 2.7% | [5] 20.9% | [6] 46%

CCCCN(CCCC)C(=O)C(=O)C(C(=O)c1ccc(OC)cc1)c1ccc(OC)cc1 (stereo unspecified)
inactive: [1] -8.95% | [2] -1.5% | [3] -11.8% | [4] -10.3% | [5] 14.1% | [6] -3.95%

CCOC(=O)Cc1ccc(N(CCO)CCO)cc1
inactive: [1] 5.15% | [2] 7.4% | [3] 22.8% | [4] -0.2% | [5] 12.9% | [6] 5.55%

O=C(Nc1ccc(Cl)cc1[N+](=O)[O-])Oc1ccc(C2CCCCC2)cc1
active: [1] 98.2% | [2] 94.3% | [3] 98% | [4] 87% | [5] 98% | [6] 97.5%

O=C(Nc1ccc(S(=O)(=O)c2ccc(F)cc2)cc1)OC1CCCCC1
inactive: [1] 35.9% | [2] 5.85% | [3] 38.9% | [4] 18.1% | [5] 4.4% | [6] 18.4%

CC1CC(NC(=S)N(C)C)CC(C)(C)C1 (stereo unspecified)
inactive: [1] 6.9% | [2] 3.65% | [3] 18.8% | [4] -10.8% | [5] 47.9% | [6] 3.55%

O=C(CC(=O)C(F)(F)F)c1ccccc1.O=C(CC(=O)C(F)(F)F)c1ccccc1.[Mn]
inactive: [1] -1.85% | [2] -0.35% | [3] 19.2% | [4] -13.7% | [5] 3.6% | [6] 18.5%

COCN1C(=N)C(C(=O)OC(C)(C)C)=C2C=C(O)C=CC21C (stereo unspecified)
inactive: [1] -4.5% | [2] 14.7% | [3] -23.4% | [4] 9.1% | [5] 22.2% | [6] 2.55%

CNCCc1cn(C2OC(CO)C(O)C(O)C2O)cn1 (stereo unspecified)
inactive: [1] -7.15% | [2] -17.6% | [3] -22.3% | [4] -40.9% | [5] -28.4% | [6] -13.3%

Cc1ccc(-c2ccc(C)cc2C(=O)O)c(C(=O)O)c1
inactive: [1] -21.8% | [2] 1% | [3] 4% | [4] -28.1% | [5] -2.5% | [6] -15.3%

Cc1ccc(S(=O)(=O)N/N=C/c2ccoc2)cc1
inactive: [1] -32.1% | [2] -8.6% | [3] -17.1% | [4] -3.9% | [5] 4.45% | [6] -14.4%

NC(COC(=O)NCCCl)C(=O)O (stereo unspecified)
inactive: [1] 12.7% | [2] -6.95% | [3] -0.35% | [4] -11.5% | [5] 22.1% | [6] 18.6%

CN1N=C(c2ccncc2)OC1c1cccc(C(F)(F)F)c1 (stereo unspecified)
inactive: [1] -63.6% | [2] -65.9% | [3] -32.8% | [4] -3.6% | [5] 0.75% | [6] -21.3%

CC(=O)C[n+]1cccc(Br)c1
inactive: [1] -6.7% | [2] 8.7% | [3] 10.2% | [4] -8.15% | [5] 9.5% | [6] -5.9%

O=C(c1ccc(-c2ccccc2)cc1)c1ncc(-c2ccc(-c3ccccc3)cc2)[nH]1
inactive: [1] 15.5% | [2] 10.7% | [3] 17.1% | [4] -4% | [5] 19.1% | [6] 21.3%

C=CCCCCCCCCCCCCCCCC
inactive: [1] -24% | [2] -49% | [3] -23.1% | [4] -13.2% | [5] -27.6% | [6] -9.2%

CC1=C(C(=O)Nc2cc(=O)n(C)c(=O)n2C)C(c2cccc([N+](=O)[O-])c2)C(C(=O)Nc2cc(=O)n(C)c(=O)n2C)=C(C)N1
inactive: [1] 8.7% | [2] 32.1% | [3] 24.9% | [4] 21.9% | [5] 24.4% | [6] 41.8%

Cc1ccc(C(=O)CC2=Nc3nnc(CCCCCCCc4nnc5n4C(=O)C(CC(=O)c4ccc(C)cc4)=N5)n3C2=O)cc1
inactive: [1] -9.45% | [2] 22.4% | [3] -0.1% | [4] -22% | [5] -5.25% | [6] -11.1%

COc1ccc(NS(=O)(=O)c2ccc(NC(CNC(C)S(=O)(=O)O)S(=O)(=O)O)cc2)cc1 (stereo unspecified)
inactive: [1] 18.1% | [2] 5.75% | [3] 29.3% | [4] 52.5% | [5] -0.85% | [6] 36.5%

CCCCCCCCCCCCCCCCCC(=O)CBr
inactive: [1] 14% | [2] 9.9% | [3] 10.9% | [4] -25.4% | [5] 2.2% | [6] 38.9%

O=C(Nc1ccc(Cl)cc1)NC1OC(=O)C(Cl)=C1Cl (stereo unspecified)
inactive: [1] 23.4% | [2] 9.3% | [3] 8.55% | [4] -17.9% | [5] 3.5% | [6] 23.1%

Cc1ccc(S(=O)(=O)/C=C(/SC#N)C2CCCCC2)cc1
active: [2] 90.6% | [5] 83.1% | [6] 79.7%
inactive: [1] 32.5% | [3] 69.5% | [4] 17.9%

O=C(CSc1nnc(-c2ccc(N=Cc3ccc(Cl)cc3)cc2)o1)Nc1cccc([N+](=O)[O-])c1
inactive: [1] -1.95% | [2] -11.1% | [3] 3.85% | [4] 18.1% | [5] -40% | [6] 2.45%

CCOC(=O)C(=O)Nc1cc(C)no1
inactive: [1] 4.95% | [2] 9.85% | [3] -6.6% | [4] -25.6% | [5] -25.1% | [6] -2%

Cc1cc(Cl)ccc1NC(=O)Oc1ccc(C#N)cc1
inactive: [1] -13.8% | [2] -18.4% | [3] -25.2% | [4] -10.6% | [5] -17.1% | [6] -19.4%

NC(N)=NS(=O)(=O)c1ccc(N=NC2=C(O)C(c3ccccc3)N(c3ccccc3)C2=O)cc1 (stereo unspecified)
inactive: [1] 6.35% | [2] 22.1% | [3] 35.5% | [4] 0.3% | [5] 0.45% | [6] 33%

O=C(O)CCCC1CCC(=O)CC1
inactive: [1] -0.4% | [2] -7.55% | [3] -8.1% | [4] -24.4% | [5] 0.5% | [6] 3.35%
